Bioassay records deposited in PubChem by Center for Chemical Genomics, University of Michigan.
This is one part of a sample in which hits are shown more often than they occur.
Dicer processing – inhibitors of Dicer pre-microRNA processing, primary screen, biochemical, cat-ELCCA, chemiluminescence. Endoribonuclease Dicer (Homo sapiens), Q9UPY3. cat-ELCCA pre-miR-21 Dicer processing; hits give high values. z-score at 25 µM. 47,000 tested, 6% active. AID 1347074, 2019; in the data active = z-score above about 3, passing the limit was not always enough;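 also: plate controls were vehicle for no effect and no enzyme for full effect; higher signal means more uncleaved substrate so more Dicer inhibition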
Target sequence (Q9UPY3 whole entry, looked up): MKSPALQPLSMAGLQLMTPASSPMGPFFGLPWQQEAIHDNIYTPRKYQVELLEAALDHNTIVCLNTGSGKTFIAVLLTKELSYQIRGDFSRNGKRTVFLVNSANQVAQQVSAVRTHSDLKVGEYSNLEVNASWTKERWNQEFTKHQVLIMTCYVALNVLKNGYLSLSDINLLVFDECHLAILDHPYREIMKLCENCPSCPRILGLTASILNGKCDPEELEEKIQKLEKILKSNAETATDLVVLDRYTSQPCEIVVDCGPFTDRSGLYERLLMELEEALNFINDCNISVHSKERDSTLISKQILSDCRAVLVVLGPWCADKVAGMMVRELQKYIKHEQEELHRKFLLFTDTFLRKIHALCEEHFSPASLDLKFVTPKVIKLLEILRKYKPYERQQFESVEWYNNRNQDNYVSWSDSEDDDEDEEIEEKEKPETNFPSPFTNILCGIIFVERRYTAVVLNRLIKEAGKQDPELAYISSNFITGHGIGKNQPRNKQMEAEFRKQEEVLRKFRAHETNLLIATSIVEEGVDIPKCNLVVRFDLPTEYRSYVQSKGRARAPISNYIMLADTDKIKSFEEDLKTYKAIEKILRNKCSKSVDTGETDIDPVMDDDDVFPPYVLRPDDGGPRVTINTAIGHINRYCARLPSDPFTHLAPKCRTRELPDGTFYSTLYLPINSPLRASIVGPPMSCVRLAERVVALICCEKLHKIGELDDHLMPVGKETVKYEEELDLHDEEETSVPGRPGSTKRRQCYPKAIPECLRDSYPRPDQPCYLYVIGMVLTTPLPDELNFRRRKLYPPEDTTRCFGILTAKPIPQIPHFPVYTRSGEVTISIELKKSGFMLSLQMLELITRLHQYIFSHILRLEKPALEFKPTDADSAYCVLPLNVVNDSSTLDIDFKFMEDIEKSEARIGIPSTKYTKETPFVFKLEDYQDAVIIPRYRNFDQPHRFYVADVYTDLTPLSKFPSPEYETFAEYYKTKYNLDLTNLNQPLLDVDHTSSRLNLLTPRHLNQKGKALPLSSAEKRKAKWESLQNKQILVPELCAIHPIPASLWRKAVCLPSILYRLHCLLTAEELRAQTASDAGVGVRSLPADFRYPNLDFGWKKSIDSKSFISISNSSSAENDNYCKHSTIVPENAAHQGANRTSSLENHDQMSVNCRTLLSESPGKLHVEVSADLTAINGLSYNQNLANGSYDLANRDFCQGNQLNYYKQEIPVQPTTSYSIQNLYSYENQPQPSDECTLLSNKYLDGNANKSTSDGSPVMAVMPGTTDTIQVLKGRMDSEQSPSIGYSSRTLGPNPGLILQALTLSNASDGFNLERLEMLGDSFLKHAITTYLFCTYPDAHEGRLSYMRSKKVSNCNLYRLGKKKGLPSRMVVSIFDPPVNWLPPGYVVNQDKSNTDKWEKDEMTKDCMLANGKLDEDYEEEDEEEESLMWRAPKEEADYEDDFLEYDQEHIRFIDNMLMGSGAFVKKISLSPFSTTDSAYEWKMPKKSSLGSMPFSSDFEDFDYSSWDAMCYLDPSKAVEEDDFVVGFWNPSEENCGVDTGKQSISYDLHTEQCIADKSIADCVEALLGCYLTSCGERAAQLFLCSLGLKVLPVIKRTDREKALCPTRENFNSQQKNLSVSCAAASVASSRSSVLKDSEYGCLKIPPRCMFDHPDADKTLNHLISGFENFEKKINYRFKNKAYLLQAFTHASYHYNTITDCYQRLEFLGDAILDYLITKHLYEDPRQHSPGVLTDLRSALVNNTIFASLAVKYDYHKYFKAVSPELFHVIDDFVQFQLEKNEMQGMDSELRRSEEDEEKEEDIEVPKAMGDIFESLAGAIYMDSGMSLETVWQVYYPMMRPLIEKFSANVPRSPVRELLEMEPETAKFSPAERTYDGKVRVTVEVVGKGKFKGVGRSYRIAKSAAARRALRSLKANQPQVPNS
* hit, by the source's call.

SMILES	Dicer processing
COc1ccc2nc(NC(=O)Nc3ccc(Cl)cc3)sc2c1	2.7
CCOC(=O)c1sc(NC(C)=O)nc1C	4.3*
O=c1c([N+](=O)[O-])c[nH]n(-c2ccccc2)c1=O	4.4*
CSc1ncc(C#N)c2nc(-c3ccc(Cl)cc3)nn12	-0.75
O=C(O)/C=C\C(=O)NCCc1ccc(Cl)cc1	7.2
Cc1ccc(C(=O)CC2(O)C(=O)N(Cc3ccccc3)c3ccc(Cl)cc32)cc1 (centres undefined)	0.64
Cc1c(C(=O)/C=C/N(C)C)sc2ccccc12	-0.86
O=C(c1cnc2cc(-c3ccccc3)nn2c1)c1cc(Cl)ccc1O	-1.7
O=C(NNc1ccccc1C(F)(F)F)NC(=O)c1ccccc1Cl	0.63
N#C/C(=C\Nc1cccc(F)c1)S(=O)(=O)c1ccc(Cl)cc1	-0.44
CC1=C(C(=O)OC(C)C)C(c2cc3c(cc2Cl)OCO3)C2=C(CC(c3ccccc3)CC2=O)N1 (centres undefined)	2.7
CC(=O)NC(Nc1ccccc1C)(C(F)(F)F)C(F)(F)F	-0.14
N/C(=N\S(=O)(=O)c1cc(C(F)(F)F)cc(C(F)(F)F)c1)c1ccccc1	0.93
CC(=O)n1nccc1-c1sc2ccc(Cl)cc2c1C	1.3
Cc1nc(C)c(-c2ccnc(-c3ccc(C(F)(F)F)cc3)n2)o1	0.18
Cc1ccc(S(=O)(=O)Nc2nc3n(n2)C(c2ccccc2)C=C(c2ccccc2)N3)cc1 (centres undefined)	-0.53
CN1C2C=C(N(CCc3ccccc3)C(=O)c3ccccc3)CC1CC2 (centres undefined)	3.1*
O=C(NNc1ncccc1C(F)(F)F)c1cccc(C(F)(F)F)c1	-0.2
Cc1ccc(-c2cc(C(F)(F)F)c(C#N)c(=S)[nH]2)cc1	-1
Cn1c(=O)c2c(ncn2CC(=O)NC2CCSC2=O)n(C)c1=O (centres undefined)	1.4
O=C(NCC1CC1)c1ccccc1NS(=O)(=O)c1cc(Cl)c(Oc2ccc([N+](=O)[O-])cc2Cl)c(Cl)c1	3.3*
COc1ccc(/C=N/Nc2ncnc3scc(C)c23)cc1	2.5
CCC(c1ccccc1)c1nnc(N)s1 (centres undefined)	4.2*
CC(C)n1c2ccccc2c2ccccc21	0.68
CN(C)c1ccc(NC2CC(=O)N(c3ccc(F)cc3)C2=O)cc1 (centres undefined)	-1.6
SMILES	Dicer processing
CSc1sc(C#N)c2c1/C(=N/OC(=O)c1ccc(Cl)cc1)CCC2	-2.4
CC1=C(C(=O)OCCc2ccccc2)C(c2ccccc2)C2=C(CC(C)(C)CC2=O)N1 (centres undefined)	0.58
O=S(=O)(c1ccc(NC(=S)NC2CCCCC2)cc1)N1CCCCC1	0.42
Cc1ccc(O)c(C(=O)NNC(=S)Nc2ccc(Cl)cc2)c1	5.4*
CCNc1nc(SCC(=O)c2ccccc2)nc2sc3c(c12)CCC(C)C3 (centres undefined)	0.5
CCOc1cc(C2Nc3cccc4cccc(c34)N2)ccc1O	2.9
CCN(CC)C(=O)/C(C#N)=C/c1cc(O)c(O)c([N+](=O)[O-])c1	3.8*
CC(C)OC(=O)Cn1cnc2ccccc2c1=O	-0.77
CCOC(=O)c1c(C)csc1NC(=O)Nc1c(-c2c(Cl)cccc2Cl)noc1C	-0.84
O=C(CSC1=NCCc2ccccc21)c1ccc(-c2ccccc2)cc1	-5.7
COc1ccc(C(C)=O)cc1CSc1nnc(-c2ccc(C(F)(F)F)cc2)n1Cc1ccco1	0.32
O=C(c1nc2ncccn2n1)N1CCc2ccccc2C1	2
CC1(C)SC(c2ccc(C3NC(C(=O)O)C(C)(C)S3)cc2)NC1C(=O)O (centres undefined)	-2.4
O=C(NNC(=S)Nc1cc(Cl)ccc1Cl)c1ccccc1Cl	-0.33
CC(=O)c1c(O)c2ccccc2[nH]c1=O	1
O=c1[nH]c2sc(-c3ccccc3)cc2c(=O)n1-c1ccc(Cl)c(Cl)c1	0.69
O=C(O)CCC1=NN2C=Nc3sc4c(c3C2NC1=O)CCCC4 (centres undefined)	3.3*
Cc1ccc(-c2nnc3c4ccccc4c(C)nn23)cc1S(=O)(=O)N(C)C1CCCCC1	0.96
Nc1c(C(=O)Nc2ccc(Cl)cc2)sc2nc3c(cc12)CCC3	-0.04
Cc1cc2nc(-c3ccccc3)cc(C(F)(F)F)n2n1	0.41
CC(C)(CC(=O)O)CC(=O)N1CCCN(c2c(Cl)cncc2Cl)CC1	1.9
S=c1nc2sc3c(c2c(Nc2ccccc2)[nH]1)CCCC3	-0.93
NS(=O)(=O)c1ccc(Cl)cc1Sc1ccccc1C(=O)O	-0.59
COc1cccc2c1OC(c1cccnc1)N1N=C(c3cc(Cl)ccc3O)CC21 (centres undefined)	1.1
O=C(N/N=C1/CCCc2occc21)c1ccc([N+](=O)[O-])cc1	0.39
SMILES	Dicer processing
CC(C)Sc1nnnn1-c1ccccc1	4.9*
COCCOC(=O)C1=C(C)NC2=C(C(=O)CC(c3cccs3)C2)C1c1ccc(O)cc1 (centres undefined)	3*
Cc1c(N)ccc2[nH]c(-c3ccc(N)cc3)nc12	6.3*
O=C(Nc1cnc2sc3ccccc3n2c1=O)c1ccc(F)cc1	-0.51
CC(CC(=O)O)CC(=O)Nc1ccccn1 (centres undefined)	0.15
COc1ccc(C2C3C(=O)NC(=O)C3ON2c2ccccc2)cc1 (centres undefined)	-0.09
CCOC(=O)N1CCN(S(=O)(=O)c2ccc(Cl)cc2)CC1	2.9
COC(=O)C1=C(C)N(c2ccc(F)cc2)CC1=O	3.2*
CCOC(=O)c1c(N)oc2c(-c3ccc(C)c(C)c3)c3c(C(=O)OCC)c(N)oc3cc12	5*
Cc1nn2c(C(F)(F)F)cc(-c3ccc(Cl)cc3)nc2c1Cl	-1.3
NC(=S)c1ncc(C(F)(F)F)cc1N1CCCC1	0.07
Cc1nc(-c2ccccn2)nc(N(C)Cc2ccccc2)c1Cl	0.98
COc1ccc(Nc2n[nH]c3c2CCc2ccccc2-3)cc1	2.3
O=C(O)c1ccc(Cn2ccc([N+](=O)[O-])n2)cc1	0.2
O=[N+]([O-])c1ccc(CSc2ccc(F)cc2F)c(Cl)c1	-1.2
CC(=O)Nc1cccc(-n2nnc(SCc3ccccc3)n2)c1	1.1
COC(=O)C1=NOC2C(=O)N(c3ccc(C)cc3)C(=O)C12 (centres undefined)	3.6*
COc1ccc(C(=O)Cn2c3ccccc3n3nc(-c4ccccc4)nc23)cc1	0.26
Cc1cc(N=Cc2ccccc2O)no1	4.5*
COc1ccc(Cc2nc(-c3ccc(Cl)cc3)no2)cc1OC	-0.77
Nc1cccc(-n2c(=O)n(Cc3ccccc3)c(=O)c3[nH]cnc32)c1	2.2
CCOC(=O)[C@@H]1CSC2C3SC[C@@H](C(=O)OCC)N3CCN21 (some centres undefined)	-0.99
Cc1ccc(CNC2(NC(=O)c3ccc(C(F)(F)F)cc3)C(=O)c3ccccc3C2=O)cc1	0.03
